{"source": "PubChem BioAssay AID686978", "about": "(National Center for Advancing Translational Sciences (NCATS), 2013)", "note": "Hit rate of the full screen: of about 420,000 compounds, about 64,000 (15%) were called active. About 27% were inconclusive and are not listed. A selection follows. A number with no mark means an inactive call. Calls come from the whole dose curve; as a rule, active = well fitted inhibition curve with a large enough effect; inconclusive = small, poorly fitted or top-dose-only effect; inactive = flat fitted curve, though single readings scatter. % is set by controls: 0 for no effect and ±100 for the full control effect; potency is the fitted concentration of half-maximal effect."}
{"assay": "qHTS for Inhibitors of human tyrosyl-DNA phosphodiesterase 1 (TDP1): qHTS in cells in absence of CPT; note: nearly all actives have a fitted effect of over 55% in size", "settings": "DT40 Tdp1-/- hTDP1 cells, no CPT, ATP luminescence, 48 h; activity change, negative = growth inhibition: at 46.2 µM (top of the series)", "how_it_was_run": "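Growth of hTDP1-complemented DT40 Tdp1-knockout cells is measured by ATP luminescence after at least 48 hr compound exposure at 37 °C, with DMSO substituting for the 20 nM CPT used in the parallel screen.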"}
{"molecule": "C/C(=N/NC(=O)CN1CCN(S(=O)(=O)c2ccc(Br)cc2)CC1)c1ccncc1", "activity change, negative = growth inhibition": "-17.6%"}
{"molecule": "COc1ccc(/C=C/C(=O)NC(=S)NN2CCCCC2c2cccnc2)cc1", "note": "(configuration not stated)", "activity change, negative = growth inhibition": "-37.1%"}
{"molecule": "O=C(O)/C=C/c1cn(Cc2ccccc2)nc1-c1cccs1", "activity change, negative = growth inhibition": "6.28%"}
{"molecule": "CC(C)c1cc(NCc2ccccn2)n2c(nc3ccccc32)c1C#N", "Potency": "11.6 µM (active)"}
{"molecule": "CCOC(=O)N1CCN(CCC(=O)Nc2cc(OC)ccc2OC)CC1", "activity change, negative = growth inhibition": "-3.04%"}
{"molecule": "CC(=O)Nc1ccc(NC(=O)COC(=O)C2CCC(C(C)(C)C)CC2)cc1", "note": "(configuration not stated)", "activity change, negative = growth inhibition": "-10.4%"}
{"molecule": "NC(=O)C[n+]1cccc(C(N)=O)c1", "activity change, negative = growth inhibition": "3.03%"}
{"molecule": "Cc1ccc(-c2csc(-c3cc(C)on3)n2)cc1", "activity change, negative = growth inhibition": "-23%"}
{"molecule": "COc1cccc(-c2nc3cc(C)ccc3o2)c1", "activity change, negative = growth inhibition": "-25.6%"}
{"molecule": "COc1ccc(N)cc1NC(=O)CN1CCOCC1", "activity change, negative = growth inhibition": "-2.03%"}
{"molecule": "Cc1cccn2c(CNCC(C)Oc3cccnc3)c(C(=O)N3CCOCC3)nc12", "note": "(configuration not stated)", "activity change, negative = growth inhibition": "30%"}
{"molecule": "Cc1ccc(-n2c(=O)c(C#N)cc3c(=O)n4ccccc4nc32)cc1C", "Potency": "23.1 µM (active)"}
{"molecule": "O=C(O)C1C2C=CC(O2)C1C(=O)NCCc1cccc(Cl)c1", "note": "(configuration not stated)", "activity change, negative = growth inhibition": "-8.8%"}
{"molecule": "COc1ccc(C2CC(c3cccs3)=NN2C(=O)CCC(=O)O)cc1OC", "note": "(configuration not stated)", "activity change, negative = growth inhibition": "3.1%"}
{"molecule": "O=C(Nc1ccccc1)Nc1nc2ccccc2s1", "activity change, negative = growth inhibition": "-2.58%"}
{"molecule": "Cc1n[nH]c(C)c1S(=O)(=O)N1CCCC(C(=O)Nc2ccc(Br)cc2)C1", "note": "(configuration not stated)", "Potency": "16.4 µM (active)"}
{"molecule": "Cc1ccc(NC(=O)Cn2sc3ccccc3c2=O)cc1", "Potency": "4.61 µM (active)"}
{"molecule": "COC(=O)c1noc(C)c1-c1ccnn1C(=O)c1ccc(Cl)cc1", "activity change, negative = growth inhibition": "3.11%"}
{"molecule": "Cc1nnc(NC2=NCCCCC2)o1", "activity change, negative = growth inhibition": "4.11%"}
{"molecule": "CCN(CC(=O)NCc1ccc(F)cc1)S(=O)(=O)c1ccc(Cl)s1", "activity change, negative = growth inhibition": "-10.1%"}
{"molecule": "C[C@H](CO)N1C[C@H](C)[C@@H](CN(C)S(=O)(=O)c2ccc(F)cc2)Oc2c(NC(=O)Nc3ccccc3)cccc2C1=O", "activity change, negative = growth inhibition": "-19.6%"}
{"molecule": "COc1ccc(Cl)cc1-n1c(=S)sc2c(=O)n(-c3ccc(F)cc3)c(SCC(=O)O)nc21", "activity change, negative = growth inhibition": "1.54%"}
{"molecule": "CCCCn1c(N)c(N(CC)C(=O)/C=C/c2ccco2)c(=O)[nH]c1=O", "activity change, negative = growth inhibition": "21.7%"}
{"molecule": "Cc1cc(C(=O)OCC(=O)Nc2nnc(C(C)C)s2)c2ccccc2n1", "activity change, negative = growth inhibition": "-1.36%"}
{"molecule": "O=S(=O)(NN=C1CCCCCCC1)c1ccc(Br)cc1", "activity change, negative = growth inhibition": "-1.76%"}
{"molecule": "CCOC(=O)C1(Cc2ccc(O)cc2)NC(c2ccccc2F)C2C(=O)N(C)C(=O)C21", "note": "(configuration not stated)", "Potency": "20.6 µM (active)"}
{"molecule": "COc1ccc(OC)c(S(=O)(=O)N(C)CC(=O)N2CCN(c3ccccc3)CC2)c1", "activity change, negative = growth inhibition": "-2.97%"}
{"molecule": "CCCCN(C=O)c1c(CC)nc2c(OCc3ccccc3C(=O)OC)cccn12", "Potency": "20.6 µM (active)"}
{"molecule": "CCSC1(SCC)N=C(N)C2(C#N)C(c3ccccc3)NC(C)=CC12C#N", "note": "(configuration not stated)", "activity change, negative = growth inhibition": "-15%"}
{"molecule": "O=C1CC(N2CCN(c3ccc(F)cc3)CC2)C(=O)N1c1ccccc1", "note": "(configuration not stated)", "activity change, negative = growth inhibition": "-10.2%"}
{"molecule": "O=C(NCc1ccccc1)C1=C[C@@H](C2CCCCC2)C[C@@H](OCc2ccc(CO)cc2)O1", "Potency": "16.4 µM (active)"}
{"molecule": "Cc1nc2nc3c(cn2n1)C(=O)CC(c1ccccc1)C3", "note": "(configuration not stated)", "activity change, negative = growth inhibition": "-25.6%"}
{"molecule": "CSCC(NS(=O)(=O)c1ccc(C)cc1)C(=O)O", "note": "(configuration not stated)", "activity change, negative = growth inhibition": "-1.29%"}
{"molecule": "O=C1CCC/C(=N\\NC(=O)NC2CCCCC2)C1", "activity change, negative = growth inhibition": "-5.53%"}
{"molecule": "Clc1nc(NC2CCCC2)nc(N2CCOCC2)n1", "activity change, negative = growth inhibition": "-27.4%"}
{"molecule": "COc1ccc(CNC(=O)c2cc(=O)c3c(C)cc(C)cc3o2)cc1", "activity change, negative = growth inhibition": "-23.3%"}
{"molecule": "CCOc1ccccc1N(CC(=O)NC1CCCCC1)C(=O)CCCC(=O)Nc1ccccn1", "activity change, negative = growth inhibition": "-20.7%"}
{"molecule": "Nc1cc(N)nc(SCc2ccc(Cl)cc2)n1", "activity change, negative = growth inhibition": "2.64%"}
{"molecule": "CCCCNC(=O)Nc1c(C)cc(SC#N)cc1C", "Potency": "8.2 µM (active)"}
{"molecule": "COc1ccccc1NS(=O)(=O)N(C)C", "activity change, negative = growth inhibition": "-6.71%"}
{"molecule": "COc1ccc(CNC(=O)COC(=O)C2=Cc3ccccc3OC2)cc1", "activity change, negative = growth inhibition": "-21.4%"}
{"molecule": "Cc1ccc(S(=O)(=O)N2CCN(C(=O)Cc3sc(C)nc3-c3ccc(F)cc3)CC2)c(C)c1", "Potency": "18.4 µM (active)"}
{"molecule": "Cc1nnc(SCC(=O)NCc2ccccc2Cl)c2nn(-c3ccccc3)c(C)c12", "Potency": "23.1 µM (active)"}
{"molecule": "Cc1cc(NC(=O)COC(=O)/C=C/c2ccc(C)o2)no1", "activity change, negative = growth inhibition": "18.1%"}
{"molecule": "CCc1nnc(NC(=O)CSc2nc3ccccc3c(=O)n2CCCOC)s1", "activity change, negative = growth inhibition": "-14.5%"}
{"molecule": "O=C(CCC(=O)c1ccccc1)NCc1cccc(C(F)(F)F)c1", "activity change, negative = growth inhibition": "-9.59%"}
{"molecule": "CN(C)c1ncc2nc(-c3ccc(F)cc3)c(=O)n(Cc3ccc(F)cc3)c2n1", "activity change, negative = growth inhibition": "15.1%"}
{"molecule": "CC(=O)N1CCN(C(=O)Nc2cccc(C(F)(F)F)c2)CC1", "activity change, negative = growth inhibition": "-15.5%"}
{"molecule": "CCOC(=O)c1nc(N)sc1C(=O)OCC", "activity change, negative = growth inhibition": "-2.51%"}
{"molecule": "S=c1[nH]nc2c3c4c(sc3ncn12)CCCC4", "activity change, negative = growth inhibition": "-22.7%"}
{"molecule": "Nc1c(Cl)cc(S(N)(=O)=O)cc1S(N)(=O)=O", "activity change, negative = growth inhibition": "-12.3%"}
{"molecule": "CC(=O)c1nc2ccccc2n1Cc1ccccc1", "activity change, negative = growth inhibition": "-0.649%"}
{"molecule": "O=C(c1ccccn1)c1ncc(C(F)(F)F)cc1Cl", "activity change, negative = growth inhibition": "0.458%"}
{"molecule": "O=C(NC1CCCCC1)C(c1cc2ccccc2o1)n1c(=O)c(-c2ccco2)nc2ccccc21", "note": "(configuration not stated)", "Potency": "16.4 µM (active)"}
{"molecule": "CN(CC(=O)O)S(=O)(=O)c1ccc2oc3ccccc3c2c1", "activity change, negative = growth inhibition": "1.02%"}
{"molecule": "CCc1nnc(NC(=O)C2CCCN2S(=O)(=O)c2ccccc2)s1", "note": "(configuration not stated)", "activity change, negative = growth inhibition": "4.37%"}
{"molecule": "S=C(NCC1CCCO1)N1CCN(c2ccc(Cl)c(Cl)c2)CC1", "note": "(configuration not stated)", "Potency": "20.6 µM (active)"}
{"molecule": "CCOC(=O)c1cc(-c2sc(NC(=O)c3ccccc3)nc2C)n(-c2ccc(Br)cc2)n1", "Potency": "25.9 µM (active)"}
{"molecule": "COc1ccc(/C=C2\\NC(=O)[C@@H]3Cc4ccccc4CN3C2=O)cc1", "activity change, negative = growth inhibition": "-8.4% [at 9.04 µM]"}
{"molecule": "CCOC(=O)n1c(SCC(=O)N(CC)CC)nc2ccccc21", "activity change, negative = growth inhibition": "-16.7%"}
{"molecule": "CCCS(=O)(=O)NC(=O)C1(C)CCCN(C(=O)c2cccs2)C1", "note": "(configuration not stated)", "activity change, negative = growth inhibition": "1.68%"}
{"molecule": "CN(C)c1ccc(/C=C/c2sc3ccccc3[n+]2C)cc1", "Potency": "0.141 µM (active)"}
{"molecule": "CCc1ccc(C2C(C#N)=C(N)Oc3n[nH]c(CC(=O)OC)c32)cc1", "note": "(configuration not stated)", "activity change, negative = growth inhibition": "-4.43%"}
{"molecule": "Cc1ccc(OCc2n[nH]c(=S)n2-c2ccccc2)cc1", "activity change, negative = growth inhibition": "-14.7%"}
{"molecule": "O=C(NN1C(=O)C2C3C=CC(O3)C2C1=O)c1ccccc1", "note": "(configuration not stated)", "activity change, negative = growth inhibition": "6.73%"}
{"molecule": "Cc1nn(-c2ccccc2)c(Cl)c1/C=C/C(=O)c1ccc(O)cc1", "Potency": "16.4 µM (active)"}
{"molecule": "O=C(NCc1ccccc1)C1c2ccccc2OCC(=O)N1CCCN1CCOCC1", "note": "(configuration not stated)", "activity change, negative = growth inhibition": "-1.27%"}
